KCC2 mod – modulates chloride dependent transport by human KCC2; Q9H2X9; KCC2 cells, thallium flux FluoZin-2 fluorescence; B-score of Tl+ flux slope (higher = more flux/activation; lower = inhibition) at 10 µM; hit rate 2.2% among 190,000;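 active = thallium flux slope and its plate-corrected score both differing from the plate sample mean at a set confidence after two filtering rounds, in either direction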;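 also: slope of fluorescence scaled to starting intensity during 10 to 20 s after thallium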
Target sequence (Q9H2X9 whole entry, looked up): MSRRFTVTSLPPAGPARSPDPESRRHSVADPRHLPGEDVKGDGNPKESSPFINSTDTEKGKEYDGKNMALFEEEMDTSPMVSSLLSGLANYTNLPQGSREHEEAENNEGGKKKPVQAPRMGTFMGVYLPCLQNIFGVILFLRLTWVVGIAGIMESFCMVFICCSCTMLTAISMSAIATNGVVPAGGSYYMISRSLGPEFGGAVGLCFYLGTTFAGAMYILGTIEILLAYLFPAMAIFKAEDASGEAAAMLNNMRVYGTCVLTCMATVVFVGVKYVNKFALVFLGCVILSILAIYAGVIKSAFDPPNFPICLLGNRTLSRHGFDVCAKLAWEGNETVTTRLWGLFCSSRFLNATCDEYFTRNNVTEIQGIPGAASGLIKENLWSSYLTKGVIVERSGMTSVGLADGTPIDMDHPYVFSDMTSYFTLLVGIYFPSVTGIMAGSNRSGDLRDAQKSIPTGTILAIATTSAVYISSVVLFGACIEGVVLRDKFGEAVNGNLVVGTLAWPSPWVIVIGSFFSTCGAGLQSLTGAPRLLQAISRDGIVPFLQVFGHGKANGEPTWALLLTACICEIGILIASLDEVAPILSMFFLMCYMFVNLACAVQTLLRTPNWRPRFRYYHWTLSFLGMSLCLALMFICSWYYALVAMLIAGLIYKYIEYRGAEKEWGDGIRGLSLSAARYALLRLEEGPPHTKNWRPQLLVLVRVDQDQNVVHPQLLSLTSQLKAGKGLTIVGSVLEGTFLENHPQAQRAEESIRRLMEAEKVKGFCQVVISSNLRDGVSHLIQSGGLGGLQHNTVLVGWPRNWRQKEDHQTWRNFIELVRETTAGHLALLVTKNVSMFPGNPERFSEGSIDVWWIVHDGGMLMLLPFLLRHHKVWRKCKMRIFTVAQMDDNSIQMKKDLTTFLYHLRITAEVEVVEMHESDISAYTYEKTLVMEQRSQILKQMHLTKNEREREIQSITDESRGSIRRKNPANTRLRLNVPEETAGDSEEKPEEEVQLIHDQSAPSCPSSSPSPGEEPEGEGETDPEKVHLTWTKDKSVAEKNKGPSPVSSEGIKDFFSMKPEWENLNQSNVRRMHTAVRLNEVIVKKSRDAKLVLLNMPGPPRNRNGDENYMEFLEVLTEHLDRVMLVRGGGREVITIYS
ROMK primary – modulates human ROMK potassium channel activity. Tet-inducible ROMK, thallium flux fluorescence; actives lie on both sides. B-score at 10 µM. hit rate 2% among 130,000;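 active = signal ratio slope over the read window, or its plate-corrected B-score, at least 3 SD from the plate mean, either direction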;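 also: B-score of the F/F0 ratio slope over 7 to 12 s after thallium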
Lmaj promast – inhibitors of Leishmania major promastigote growth; Leishmania major promastigotes, resazurin fluorescence viability; hit rate 9% among 200,000; inhibition, % at 10 µM; AID 1063; in the data active = inhibition above about 50%;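 also: promastigotes grown with compound for 44 hours at 28 °C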
Insulin prom inh – TRM-6 insulin promoter activity inhibition | TRM-6 cells (human fetal islet line), insulin promoter-eGFP reporter, imaging; reporter expression induced with tamoxifen | inhibition, % at 2 µM | hit rate 0.9% among 130,000;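 active = inhibition above the mean plus 3 SD, with well images judged a real hit on visual review, cut at about 60% in these data, passing the limit was not always enough; inconclusive = inhibition over the cutoff but images rejected on review; inactive = inhibition not above the cutoff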
WT yeast gro inh – growth inhibition of WT yeast, mitochondrial fusion screen. mitochondrial fusion phenotypic screen, WT strain. inhibition, % at 10 µM. hit rate 2.1% among 190,000. AID 1362; in the data active = inhibition above about 58%; tested in S. cerevisiae
Insulin prom up – MIN6 insulin promoter up-regulation | hit rate 0.3% among 190,000 | MIN6 insulin promoter-GFP reporter, high-content imaging; active compounds read high | AID 1625 | z-score at 5 µM;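 active = z-score above 3 at 5 µM with at least 500 cells counted in the well; inconclusive = wells under 500 cells, flagged as cytotoxic or low count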
A number is an active result; n = inactive; u = inconclusive; x = not tested or not shown. Compounds with a hit are over-represented: about 12% of the library has one in this group of screens.

SMILES	KCC2 mod	ROMK primary	Lmaj promast	Insulin prom inh	WT yeast gro inh	Insulin prom up
COc1ccccc1CNC(=S)NCCc1ccccc1	n	n	n	n	69	n
Cc1cccc(N(C(=O)c2nsc(Cl)c2Cl)C(C(=O)NC2CCCC2)c2ccc(O)cc2)c1C (stereo not drawn)	n	x	98.0	n	n	x
CC(C)CCn1c(Sc2nc3ccccc3o2)nc2c1c(=O)[nH]c(=O)n2C	n	n	95.5	n	n	x
C=C(C)C1Cc2c(C)nn(-c3nc(C)cc(C)n3)c2C1 (stereo not drawn)	n	n	n	n	64	n
CCCCCn1nc(C(=O)OCC(=O)c2c(N)n(C)c(=O)n(C)c2=O)c2ccccc2c1=O	n	n	n	71	n	x
CCOc1cc(CNCCSc2nnnn2C)cc(Br)c1OCc1ccc(F)cc1	n	x	50	x	n	n
CC(C)CN1C(=O)/C(=C/c2c(N3CCc4ccccc4C3)nc3ccccn3c2=O)SC1=S	n	n	x	x	x	17
CCOC(=O)c1c(NC(=O)CN2CCCCC2)sc(C)c1C	n	n	n	n	n	n
CN(c1ccc(OCC(=O)Nc2nc(-c3ccccc3)cs2)cc1)S(=O)(=O)c1ccc(F)cc1	n	n	97	n	n	n
CCOC(=O)c1sc(NC(=O)CSc2nc3c(c(=O)n2-c2ccc(F)cc2)SCC3)c(C(=O)OCC)c1C	n	n	n	n	n	n
CCN(c1ccccc1)S(=O)(=O)c1ccc(NC(=S)NC(=O)c2ccc(Br)o2)cc1	20	x	n	n	n	n
Cc1ccc(Cl)cc1N1CCN(C(=O)c2ccc(NS(=O)(=O)c3c(C)noc3C)cc2)CC1	n	n	96	x	n	n
COc1cc(S(=O)(=O)n2c(C)nc3ccccc32)ccc1F	n	n	n	n	n	x
C=CCN1C(=O)/C(=C/c2cccs2)S/C1=N\S(=O)(=O)c1ccc(F)cc1	n	x	n	n	n	n
CCOC(=O)C1=c2s/c(=C\c3cccnc3)c(=O)n2C(N)=C(C(=O)OC)C1c1cccnc1 (stereo not drawn)	n	n	n	n	n	n
C/C(=N\Nc1nc2ccccc2[nH]1)c1ccc(N2CCOCC2)cc1	n	n	100	75	n	n
CC(=O)c1c(OC(=O)c2ccco2)c2ccccc2n1C	x	x	n	x	n	n
O=[N+]([O-])c1cc(S(=O)(=O)c2ccc(N3CCCCC3)c([N+](=O)[O-])c2)ccc1N1CCCCC1	n	n	95	n	n	n
CCCCCCCCSc1nnc(CSc2nc3nc(C)cc(C)n3n2)o1	x	x	67	x	n	n
CCC(=O)Nc1cc(C(=O)OC(C(=O)c2ccc(C)c(C)c2)c2ccccc2)ccc1C (stereo not drawn)	n	n	n	n	n	n
COc1cc(/C=C2\SC(=O)N(c3ccccc3Cl)C2=O)cc([N+](=O)[O-])c1O	n	n	n	x	83	n
Cc1ccc(-c2nc3ccc([N+](=O)[O-])cc3[nH]2)cc1	n	n	n	x	n	x
Cc1ccc(NC(=O)CSc2nnc(NC(=O)c3ccc(S(=O)(=O)N4CCOCC4)cc3)s2)cc1	n	n	n	n	n	n
CCOC(=O)CCN(Cc1cccs1)S(=O)(=O)c1ccc(Cl)cc1	n	n	97	x	n	n
Cc1oc(S(=O)(=O)N2CCCC2)cc1C(=O)Nc1ccc(F)cc1	n	n	x	x	x	n
SMILES	KCC2 mod	ROMK primary	Lmaj promast	Insulin prom inh	WT yeast gro inh	Insulin prom up
CCC(C)(C)NC(=O)CN(C(=O)c1snc(C(N)=O)c1N)c1ccc2c(c1)OCCO2	x	n	n	n	73.4	n
Cc1cc(C)c2sc(N(CCCN(C)C)C(=O)COc3ccc(Cl)cc3)nc2c1	n	n	n	n	88.8	n
CCOC(=O)C(=O)c1csc(NC(=O)COc2ccc(N(C)S(=O)(=O)c3ccc(F)cc3)cc2)n1	n	n	n	n	n	n
COc1ccc(S(=O)(=O)Nc2cc(Cl)ccc2OC)cc1	n	x	n	n	n	n
Cc1ccc(S(=O)(=O)N(C)c2ccc(OCC(=O)Nc3nc4c(ccc5ccccc54)s3)cc2)cc1	n	n	n	n	n	n
COc1cc(/C=N/n2cnc3scc(-c4cccs4)c3c2=O)cc(OC)c1OC	n	n	n	n	n	n
CN(C1=C(N2CCOCC2)C(=O)c2ccccc2C1=O)c1ccccc1	n	n	58.6	n	n	n
COc1ccc(-c2csc(NC(=O)CN3C(=O)CCC3=O)n2)cc1	n	n	n	n	n	n
COc1ccc(-n2nc([N+](=O)[O-])c(=NC3CCN(Cc4ccccc4)CC3)n2O)cc1	n	n	n	n	n	n
O=C(NNS(=O)(=O)c1ccc(F)cc1F)C1Cc2c(ccc3ccccc23)O1 (stereo not drawn)	x	x	n	n	n	x
Cc1ccc(NC(=S)Nc2ccccn2)c(C)c1	n	x	x	x	x	n
O=C(COc1ncnc2ccccc12)NCc1ccc2c(c1)OCO2	x	x	n	n	n	n
CCOC(=O)c1cnc(SC)nc1Oc1cccc(NC(=O)c2ccc(Cl)cc2)c1	x	n	n	n	n	n
CC1CC(C)CN(C(=O)C(NS(=O)(=O)c2ccc(Br)s2)c2ccccc2)C1 (stereo not drawn)	n	n	81	n	n	n

Screening data as filed in PubChem.
